Here are results for ten compounds from PubChem BioAssay (NCI).

The panel holds about 83,000 compounds, 20% with a hit somewhere; the sample as a whole holds those more often.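 Method: cells in 96-well plates; compound added at one concentration; 48 h incubation; percent growth measured; values under 10 scored active.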 Active and inactive are the calls of the source.

Holding throughout (assay): NCI-60 one-dose screen, 48 h (100 = growth as untreated, 0 = no growth, -100 = all killed)
What all share (details): 10 µM unless noted

The subject of test [1] is RPMI-8226 leukemia.
For test [2], the system named is OVCAR-8 ovarian.
The test system of test [3] is SK-OV-3 ovarian.
Test [4] has as its system IGROV1 ovarian.
Test [5] deals with OVCAR-3 ovarian.
In test [6] the test system is HS 578T breast.
Test [7] has as its system NCI/ADR-RES ovarian.
The subject of test [8] is T-47D breast.
Test [9] has as its system BT-549 breast.
Test [10] relates to MDA-MB-435 melanoma.
For test [11], the system named is SW-620 colon.
Test [12] has as its system MCF7 breast.
In test [13] the test system is HCT-116 colon.
The subject of test [14] is HCC-2998 colon.
In test [15] the test system is KM12 colon.
For test [16], the system named is OVCAR-5 ovarian.
Test [17] concerns OVCAR-4 ovarian.

With `Clc1ccc(-c2nc(-c3cccs3)no2)c(Cl)c1`, the growth is 86% (inactive) in test [1]; 97.1% (inactive) in [2]; 93.9% (inactive) in [3]; 66.8% (inactive) in test [4]; 99.2% (inactive) in test [5]; 96.1% (inactive) in test [6]. The growth in test [7] is 103% (inactive); in test [8] it was 51.7% (inactive); in test [9], 83% (inactive); in test [10] it was 111% (inactive); in [11] it was 88.1% (inactive); in test [12], 29.2% (inactive). In addition, the growth in [13] is 94.6% (inactive); in [14] it was 68% (inactive); in test [15] it was 99.3% (inactive).
In the case of `COc1ccc(Cn2c(NCCCN(C)C)nc(=O)n(Cc3ccc(F)cc3)c2=O)cc1`, the growth is 95.7% (inactive) in test [1]; 109% (inactive) in test [16]; 93.1% (inactive) in [17]; 86.3% (inactive) in test [3]; 84.7% (inactive) in [4]; 87% (inactive) in test [5]. In addition, the growth in [6] was 93.3% (inactive); in test [7], 109% (inactive); in [8], 83.4% (inactive); in test [9] it was 92.5% (inactive); in [10], 102% (inactive); in test [11], 100% (inactive). The growth in test [13] was 93.8% (inactive); in [14], 101% (inactive); in test [15] it was 99.8% (inactive).
As to `CSc1ccc2c(c1)N(CCC1CCCCN1C)c1ccccc1S2` (stereo not given), the growth in [1] is 26.3% (inactive); in test [2] it was 69.9% (inactive); in test [17] it was 64% (inactive); in test [3], 81% (inactive); in [4], 36.4% (inactive); in test [5], 92.3% (inactive). For the same compound, the growth in test [6] was 47.6% (inactive); in test [7], 65.6% (inactive); in test [9] it was 67.9% (inactive); in test [10] it was 42.6% (inactive); in [11] it was 75.6% (inactive); in [12], 5.18% (active). Besides, the growth in test [13] is 42.3% (inactive); in test [14], 34.4% (inactive); in test [15], 45% (inactive).
Consider `Cc1cccc(Cl)c1NC(=O)c1ccc2nc(NC(=O)NC3CC(C)(C)NC(C)(C)C3)sc2c1`, for which the growth in test [1] is 87.1% (inactive); in test [16], 78% (inactive); in [17], 95.3% (inactive); in test [3], 76.3% (inactive); in [4] it was 65.2% (inactive); in [5], 99.7% (inactive). Also, the growth is 30.8% (inactive) in test [6]; 118% (inactive) in test [7]; 54% (inactive) in test [8]; 95% (inactive) in test [9]; 90% (inactive) in test [10]; 110% (inactive) in test [11]. Further, the growth is 86.5% (inactive) in test [12], 89.1% (inactive) in [13], 96.5% (inactive) in [14] and 110% (inactive) in test [15].
For the compound `CCOc1cc(C(C)(C)C)ccc1C1=N[C@H](c2ccc(Cl)cc2)[C@H](c2ccc(Cl)cc2)N1C(=O)N1CCN(CC#Cc2cccc3c2CN([C@@H]2CCC(=O)NC2=O)C3=O)CC1`, the growth is 17.2% (inactive) in test [2]; 76% (inactive) in test [16]; 26.5% (inactive) in test [17]; 62.4% (inactive) in test [3]; 8.46% (active) in [4]; 41.1% (inactive) in [5]. Also, the growth in test [6] was 16.9% (inactive); in test [8] it was 13.3% (inactive); in [9] it was 22.9% (inactive); in [10], 33.6% (inactive); in test [11], 26.9% (inactive); in test [12] it was 8.49% (active). In addition, the growth is 17.8% (inactive) in [13], 25.3% (inactive) in test [14] and 26.3% (inactive) in test [15].
Regarding `CCOC(=O)C(Cc1ccccc1)(C(=O)OCC)C(Br)C(=O)c1ccccc1` (stereo not given), the growth in test [2] is 81.4% (inactive); in test [16], 98.1% (inactive); in [17], 39.8% (inactive); in test [3], 92.2% (inactive); in [4] it was 75.1% (inactive); in test [5], 61.3% (inactive). In addition, the growth was 83.1% (inactive) in test [6]; 85.1% (inactive) in test [7]; 77.3% (inactive) in test [10]; 39.8% (inactive) in [11]; 56.9% (inactive) in test [12]; 53.3% (inactive) in test [13]. The values for the growth in test [14] and in test [15] were 100% (inactive) and 97.9% (inactive), respectively.
Regarding `COc1c(C)c2c(c(O)c1C/C=C(\C)CCC(=O)OCCN1CCOCC1)C(=O)OC2`, the growth was 16% (inactive) in [1]; 36.8% (inactive) in test [16]; 31.4% (inactive) in test [3]; 13% (inactive) in test [4]; 36.1% (inactive) in test [5]; 50.4% (inactive) in test [6]. The growth was 21.5% (inactive) in [7]; 29.3% (inactive) in test [8]; 40.4% (inactive) in test [9]; 26.2% (inactive) in [10]; 19.6% (inactive) in [11]; 14% (inactive) in [13]. For the same compound, the results for the growth in test [14] and in test [15] were 18.1% (inactive) and 27.8% (inactive), respectively.
Regarding `O=C(/C=C/c1cc2ccccc2[nH]c1=O)c1ccc(Cl)cc1`, the growth in test [2] was 23.1% (inactive); in test [16] it was 55.9% (inactive); in [17], 43.8% (inactive); in test [3], 58% (inactive); in test [4], 26.4% (inactive); in test [5], -10.1% (active). Further, the growth in test [6] is 54% (inactive); in test [7], -6.67% (active); in test [8], 34% (inactive); in test [9], 29.4% (inactive); in [10] it was 8.38% (active); in test [11], -19.9% (active). Also, the growth in test [12] was 15.2% (inactive); in test [13] it was 2.8% (active); in test [14] it was 10.2% (inactive); in [15] it was -1.06% (active).
Consider `CCCCCCCCCCCCCCCCCC1=NC(C)(C)CN1CCO`, for which the growth in test [2] was 1.75% (active); in test [16] it was 82.4% (inactive); in test [17], 33.5% (inactive); in test [3], -36.2% (active); in test [4], -26.4% (active); in [5] it was -9.27% (active). For the same compound, the growth in test [6] is -38.4% (active); in test [7], 55.5% (inactive); in [8] it was -23.9% (active); in [9], 58.9% (inactive); in [10], -60.1% (active); in test [11], -60.4% (active). The results for the growth in test [13], in [14] and in test [15] were -67% (active), -87.6% (active) and -76.3% (active), respectively.
Take `Cn1cc(-c2csc(-c3cn(C)c4ncccc34)n2)c2cccnc21`: the growth is 87.5% (inactive) in [1]; 90.2% (inactive) in test [16]; 100% (inactive) in test [17]; 123% (inactive) in test [3]; 111% (inactive) in test [4]; 112% (inactive) in test [5]. Further, the growth in [7] is 91.1% (inactive); in test [8], 101% (inactive); in test [9], 93.6% (inactive); in [10], 75.8% (inactive); in test [11], 92.4% (inactive); in test [12] it was 91.6% (inactive). The figures for the growth in test [13], in test [14] and in test [15] were 95% (inactive), 99.2% (inactive) and 96.4% (inactive), respectively.
